{
  "source": "PubChem BioAssay (NCATS)",
  "note": "Several values for one entry are separate records, joined by “and”; a condition that tells them apart may be missing. Equal entries are not always repeated. Inconclusive results are not listed. Activity calls are given as the source filed them. The call rests on the fitted dose curve; in most records, active means well fitted inhibition curve with a large enough effect; inconclusive means small, poorly fitted or top-dose-only effect; inactive means flat fitted curve, though single readings scatter.",
  "data": [
    {"tested_on": "KB-3-1", "experiment": "Cytotoxic Profiling of Annotated Libraries Using Quantitative High-Throughput Screening (AID 1296008); further: nearly all actives have a fitted effect of over 60% in size; further: potency means the concentration at half of the fitted maximal effect; on max response: on the % scale 0 is the no-effect control and ±100 the full control effect", "conditions": "Five cell lines viability, CellTiter-Glo ATP luminescence, 48-72 h; max response: active compounds read low", "outline": "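Compounds were pin-transferred onto cells and incubated 48 or 72 hr at 37 degree Celsius, 95% humidity. CellTiter-Glo was added, plates sat 10 min at room temperature, then ATP-coupled luminescence was imaged as the viability read-out.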", "values": [
      {"molecule": "NS(=O)(=O)c1cc2c(cc1Cl)NC(Cc1ccccc1)NS2(=O)=O", "note": "(configuration not stated)", "max response": "-0.731% (inactive)"},
      {"molecule": "CCCCC(O)c1ccccc1", "note": "(configuration not stated)", "max response": "6.09% (inactive)"},
      {"molecule": "c1ccc2cc(C3=NCCN3)ccc2c1", "max response": "-9.97% (inactive)"},
      {"molecule": "CCN(CC)CCC(=O)N1c2ccccc2Sc2ccc(C(F)(F)F)cc21", "max response": "2.13% (inactive)"},
      {"molecule": "Cc1c(O)c(=O)ccn1C", "max response": "5.64% (inactive)"},
      {"molecule": "CC(=O)Nc1ccc(OC(=O)c2ccccc2O)cc1", "max response": "-18% (inactive)"},
      {"molecule": "c1ccc2c(c1)OCC(CN1CCCCC1)O2", "note": "(configuration not stated)", "max response": "-16% (inactive)"},
      {"molecule": "CCCCO", "max response": "-19.5% (inactive)"},
      {"molecule": "Cc1ccc(S(=O)(=O)NC(=O)N[C@@H](C)Cc2ccccc2)cc1", "max response": "4.03% (inactive)"},
      {"molecule": "CCOc1ccc(S(=O)(=O)O)c2cccnc12", "max response": "5.36% (inactive)"},
      {"molecule": "CC(C)[C@@H]1CC[C@@H](C)C[C@H]1OC(=O)c1ccccc1O", "max response": "-4.38% (inactive)"},
      {"molecule": "O=C(CCCN1CCC(C(=O)c2ccc(F)cc2)CC1)c1ccc(F)cc1", "max response": "33.7% (inactive)"},
      {"molecule": "CC1=C[C@H](O)CC(C)(C)[C@H]1/C=C/C(C)=C/C=C/C(C)=C/C=C/C=C(C)/C=C/C=C(C)/C=C/C1=C(C)C[C@@H](O)CC1(C)C", "max response": "-11% (inactive)"},
      {"molecule": "CCN(CC)CCC(=O)N1c2ccccc2Sc2ccc(Cl)cc21", "max response": "24.4% (inactive)"},
      {"molecule": "CC(C)OC(=O)Nc1ccc2nc(-c3cscn3)[nH]c2c1", "Potency": "5.8 µM (active)"},
      {"molecule": "CC(=NCc1ccccc1)c1ccccc1O", "max response": "-11.4% (inactive)"},
      {"molecule": "CN1C(=O)OC(C)(C)C1=O", "max response": "3.96% (inactive)"},
      {"molecule": "O=C(O)CCC/C=C\\C[C@@H]1[C@@H](/C=C/[C@@H](O)COc2cccc(Cl)c2)[C@H](O)C[C@@H]1O", "max response": "-2.7% (inactive)"},
      {"molecule": "CC(C)CN(C[C@@H](OP(=O)(O)O)[C@H](Cc1ccccc1)NC(=O)O[C@H]1CCOC1)S(=O)(=O)c1ccc(N)cc1", "max response": "1.96% (inactive)"},
      {"molecule": "NCC[C@H](O)C(=O)N[C@@H]1C[C@H](N)[C@@H](O[C@H]2O[C@H](CN)CC[C@H]2N)[C@H](O)[C@H]1O[C@H]1O[C@H](CO)[C@@H](O)[C@H](N)[C@H]1O", "max response": "4.22% (inactive)"},
      {"molecule": "c1ccc2ccccc2c1", "max response": "-0.155% (inactive)"},
      {"molecule": "CC(=O)Nc1ccc(OC(C)=O)cc1", "max response": "6.1% (inactive)"},
      {"molecule": "Cn1cc(NC(=O)c2cc(NC(=O)c3cc(NC=O)cn3C)cn2C)cc1C(=O)NCCC(=N)N", "max response": "2.85% (inactive)"},
      {"molecule": "CC(/C=C/C=C(\\C)C(=O)O[C@@H]1O[C@H](CO[C@@H]2O[C@H](CO)[C@@H](O)[C@H](O)[C@H]2O)[C@@H](O)[C@H](O)[C@H]1O)=C\\C=C\\C=C(C)\\C=C\\C=C(/C)C(=O)O[C@@H]1O[C@H](CO[C@@H]2O[C@H](CO)[C@@H](O)[C@H](O)[C@H]2O)[C@@H](O)[C@H](O)[C@H]1O", "max response": "1.72% (inactive)"},
      {"molecule": "CC(C)(CO)[C@@H](O)C(=O)NCCC(=O)NCCSSCCNC(=O)CCNC(=O)[C@H](O)C(C)(C)CO", "max response": "-0.241% (inactive)"},
      {"molecule": "C[C@@H]1O[C@@H](OC[C@H]2O[C@@H](Oc3c(-c4ccc(OCCO)c(OCCO)c4)oc4cc(OCCO)cc(O)c4c3=O)[C@H](O)[C@@H](O)[C@@H]2O)[C@H](O)[C@H](O)[C@H]1O", "max response": "-2.8% (inactive)"},
      {"molecule": "O=C1CC[C@@H](C(=O)N[C@H]2C[C@@H]2c2ccccc2)N1", "max response": "-13% (inactive)"},
      {"molecule": "COc1cc2c(cc1OC)[C@@H](Cc1cc(OC)c(OC)c(OC)c1)[N+](C)(CCCOC(=O)CC/C=C/CCC(=O)OCCC[N+]1(C)CCc3cc(OC)c(OC)cc3[C@H]1Cc1cc(OC)c(OC)c(OC)c1)CC2", "note": "(some centres not stated)", "max response": "-6.45% (inactive) and -2.94% (inactive)"},
      {"molecule": "CCCOc1cc(N)ccc1C(=O)OCCN(CC)CC", "max response": "-11.4% (inactive)"},
      {"molecule": "CC(C)(C)C(=O)OCC(=O)[C@H]1CC[C@H]2[C@@H]3CCC4=CC(=O)CC[C@]4(C)[C@H]3CC[C@]12C", "max response": "-9.73% (inactive)"},
      {"molecule": "O=C(O)[C@@H]1C[C@H](CP(=O)(O)O)CCN1", "max response": "23.4% (inactive)"},
      {"molecule": "CCOC(=O)Cc1ccc(-c2ccccc2)cc1", "max response": "6.55% (inactive)"},
      {"molecule": "NC(=O)OCC(O)COc1ccc(Cl)cc1", "note": "(configuration not stated)", "max response": "15.4% (inactive)"},
      {"molecule": "CCSc1ccc2c(c1)N(CCCN1CCN(C)CC1)c1ccccc1S2", "max response": "-2.13% (inactive)"},
      {"molecule": "CC(=O)N[C@@H]1C(O[C@H]2O[C@H](C(=O)O)C(O)[C@H](O)[C@H]2O)[C@H](O)[C@@H](CO)O[C@H]1O[C@@H]1C(C(=O)O)O[C@@H](O[C@H]2[C@H](O)[C@@H](CO)OC(O)[C@@H]2NC(C)=O)[C@H](O)[C@H]1O", "note": "(some centres not stated)", "max response": "-7.66% (inactive)"},
      {"molecule": "CC(C)C1=CC2=CC[C@@H]3[C@](C)(CCC[C@@]3(C)C(=O)O)[C@H]2CC1", "max response": "-11.9% (inactive)"},
      {"molecule": "CS(=O)(=O)c1ccc([C@@H](O)[C@@H](COC(=O)CN)NC(=O)C(Cl)Cl)cc1", "max response": "-15.1% (inactive)"}
    ]}
  ]
}
